# Measurements as given in PubChem BioAssay (NCATS).
# Where “and” joins values, the source holds several entries; their conditions need not be identical. Equal values may be shown once. Values without a mark were called inactive. Inconclusive results are not listed. Where a call stands in place of a potency, no number is given. Calls of active or inactive are those of the source. Unless noted, calls come from the whole dose curve; as a rule, active = well fitted curve in the direction sought with a large enough effect; inconclusive = small, poorly fitted or top-dose-only effect, or another doubt; inactive = no such curve, though single readings can be large; an effect the other way counts as inactive or inconclusive. Residues, ends and D or L forms follow the SMILES beside them. *: point of attachment. Cbz = O=C(OCc1ccccc1)*
# Key:
# [1] = biological target: Beta-2 adrenergic receptor (Homo sapiens) (UniProt P07550); assay: qHTS validation assay of beta-arrestin-biased ligands of beta2-adrenergic receptor (AID 485366)
# How it was run: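 Arrestin-recruitment (Tango) reporter: ligand-bound beta2-AR recruits beta-arrestin, releasing tTA, which upregulates luciferase. Titrations of up to 46 microM incubated 18 hr at 37 degrees C before luminescent readout.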
# [2] = biological target: ATP-dependent 6-phosphofructokinase (Trypanosoma brucei brucei) (UniProt O15648); assay: qHTS Validation Assay to Find Inhibitors of T. brucei phosphofructokinase (AID 485368); note: potency is the fitted concentration of half-maximal effect
# How it was run: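 Steps: substrate mix (0.5 mM F6P, 0.1 mM ATP, MgCl2, TEA pH 8.0); compound; 1.25 nM T. brucei PFK; 45 min RT; ATP depletion 10 min; ADP-to-ATP detection 10 min; luminescence read; curve fitting and classification.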
# [3] = Quantitative high throughput screen for delayed death inhibitors of the malarial parasite plastid, 96 hour incubation (AID 488745); note: nearly all actives have a fitted effect of over 70% in size; note: potency is the fitted concentration of half-maximal effect
# How it was run: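 P. falciparum carrying an integrated firefly luciferase reporter, grown in erythrocytes (2% hematocrit, 0.1% parasitemia final) in RPMI 1640/0.5% Albumax, was exposed to compound for 96 h (two generations) at 37 C, 5% CO2. Luminescence decrease indicated growth inhibition.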
# [4] = Quantitative high throughput screen for delayed death inhibitors of the malarial parasite plastid, 48 hour incubation (AID 488752); note: nearly all actives have a fitted effect of over 65% in size; note: potency is the fitted concentration of half-maximal effect
# How it was run: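 Erythrocytes infected with P. falciparum carrying an integrated firefly luciferase reporter (2% hematocrit, 0.1% parasitemia final) were exposed to compounds in RPMI 1640/0.5% Albumax for 48 h at 37 C, 5% CO2. Growth inhibition was scored as reduced luminescence.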
# [5] = biological target: Thioredoxin reductase 1, cytoplasmic (Rattus norvegicus) (UniProt O89049); assay: qHTS Assay for Substrates of Mammalian Selenoprotein Thioredoxin Reductase 1 (TrxR1) (AID 488772);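 note: NADPH fluorescence in the first read after selenite addition and not the 8 min delta; series mostly up to about 57 µM; a drop in NADPH fluorescence below the no-compound background marks a TrxR1 substrate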
# How it was run: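 Quantitative HTS in Tris-HCl buffer at pH 7.5 with EDTA and Tween-20, using rat TrxR1, 400 uM NADPH and 400 uM selenite (final). A fall in initial NADPH fluorescence relative to background marked substrate behaviour.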
# [6] = biological target: Thioredoxin reductase 1, cytoplasmic (Rattus norvegicus) (UniProt O89049); assay: qHTS Assay for Inhibitors of Mammalian Selenoprotein Thioredoxin Reductase 1 (TrxR1) (AID 488773); conditions: Potency: inhibition;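 note: drop in NADPH fluorescence over an 8 min run after selenite addition; series mostly up to about 57 µM; nearly all actives have a fitted effect of over 40% in size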
# How it was run: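 Steps: enzyme (90 nM) plus NADPH (400 uM final), 5 min at ~22 deg C; compound added, 15 min; selenite (400 uM final) added; fluorescence followed for 8 min. Concentration-response curves derived from the normalized delta values.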
# [7] = biological target: Flap endonuclease 1 (Homo sapiens) (UniProt P39748); assay: qHTS Validation Assay for the Inhibitors of Human Flap endonuclease 1 (FEN1) (AID 488816); note: potency is the fitted concentration of half-maximal effect
# How it was run: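 FEN1, dispensed as a 10 nM reagent, was preincubated with pin-transferred compounds for 15 min at room temperature before substrate was added (50 nM final). Plates were read at 0 and 15 min, and a four-parameter Hill equation was fitted to the concentration-response data.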
# [8] = biological target: M-phase phosphoprotein 8 (Homo sapiens) (UniProt Q99549); assay: qHTS Validation Assay for Inhibitors for MPP8 Chromodomain Interactions with Methylated Histone Tails (AID 488949); note: nearly all actives have a fitted effect of over 55% in size; note: potency is the fitted concentration of half-maximal effect
# How it was run: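 MPP8 (50 nM) was preincubated with biotinylated H3(1-18)K9me3 peptide (50 nM) in PBS pH 7.4, 0.01% Tween-20 for 30 min at room temperature, then with compounds for 30 min; binding was detected by AlphaScreen.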
# [9] = biological target: Methanococcus maripaludis chaperonin (MmCpn) (UniProt Q6LX38); assay: High-Throughput Screening for Modulators of Cytosolic Chaperonin Activity: MmCpn Primary Screen (AID 488978);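 note: 50 nM MmCpn enzyme hydrolysing 30 µM ATP at 37 °C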
# How it was run: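 MmCpn (50 nM final) was preincubated with compound 5 min at RT, then 30 uM ATP (final) was added and the reaction ran 10 min at 37C. ADP produced was detected by Transcreener HTRF (ex 320 nm; em 590/665 nm).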
# [10] = biological target: Transient receptor potential cation channel subfamily V member 1 (Homo sapiens) (UniProt Q8NER1); assay: HTS Assay for Compounds that Act as Enhancers of the Vanilloid Receptor 1 (AID 488979)
# How it was run: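 TRPV1-expressing cells loaded with Fluo-8 calcium dye; compounds added and calcium influx read kinetically for 3 min (agonist phase), then capsaicin at EC20 added and read 2 min more for enhancement. Fluorescence ex 480/em 520 nm.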
# [11] = biological target: Thyrotropin receptor (Homo sapiens) (UniProt P16473); assay: qHTS Assay for Antagonists of the Thyroid Stimulating Hormone Receptor (AID 488980); note: series mostly up to about 58 µM
# How it was run: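 HEK293 cells transfected with human TSHR, suspended in HEPES-buffered HBSS with 70 uM RO 20-1724, were treated with compounds plus TSH at EC80 (4 nM final). cAMP was measured by competitive HTRF (cryptate anti-cAMP antibody, cAMP-d2 acceptor).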
# [12] = biological target: D(1A) dopamine receptor (Homo sapiens) (UniProt P21728); assay: HTS Assay for Allosteric Agonists of the Human D1 Dopamine Receptor: Primary Screen for Agonists (AID 488981)
# How it was run: (§1)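 Tetracycline-induced HEK293 T-REx cells force-coupled to calcium signalling were incubated overnight at 30 C and dye-loaded at room temperature. Calcium flux over 180 s after compound addition flagged agonists; a further 180 s read after EC20 dopamine flagged potentiators.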
# [13] = biological target: D(1A) dopamine receptor (Homo sapiens) (UniProt P21728); assay: HTS Assay for Allosteric Agonists of the Human D1 Dopamine Receptor: Primary Screen for Potentiators (AID 488982); note: potency is the fitted concentration of half-maximal effect
# How it was run: as §1
# [14] = biological target: D(1A) dopamine receptor (Homo sapiens) (UniProt P21728); assay: HTS Assay for Allosteric Agonists of the Human D1 Dopamine Receptor: Primary Screen for Antagonists (AID 488983);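 note: calcium flux response to an EC80 dopamine challenge measured with no-wash dye; nearly all actives have a fitted effect of over 65% in size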
# How it was run: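 Tetracycline-induced HEK293 T-REx cells expressing force-coupled D1 were plated overnight at 30 C, dye-loaded for calcium, and read kinetically. Compounds were pinned in, then an EC80 dopamine challenge followed after 180 s to reveal antagonism.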
# [15] = Validation screen for small molecules that induce genotoxicity in human embryonic kidney (HEK293T) cells expressing luciferase-tagged ELG1 (AID 493106)
# How it was run: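 HEK293T cells expressing luciferase-tagged ELG1 were exposed to compound or DMSO vehicle for 16 hr at 37 °C, 5% CO2. Genotoxic stress raises ELG1 levels, so increased luciferase signal after ONE-Glo addition and 30 min at room temperature marks hits.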
# [16] = biological target: ATPase family AAA domain-containing protein 5 (Homo sapiens) (UniProt Q96QE3); assay: Validation screen for small molecules that inhibit ELG1-dependent DNA repair in human embryonic kidney (HEK293T) cells expressing luciferase-tagged ELG1 (AID 493107);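 note: cells co-treated with the DNA-damaging agent 5-fluorouridine alongside compound; series mostly up to about 46 µM; inhibitors lower the ELG1-luciferase luminescence signal; nearly all actives have a fitted effect of over 70% in size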
# How it was run: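 HEK293T cells expressing luciferase-tagged ELG1 were co-treated with 5-fluorouridine and compound or DMSO for 16 hr at 37 °C, 5% CO2. Luciferase activity was then read with ONE-Glo after 30 min at room temperature; suppressed signal indicates blocked ELG1 function.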
# [17] = biological target: Thyrotropin-releasing hormone receptor (Homo sapiens) (UniProt P34981); assay: qHTS for Small Molecule Agonists and Allosteric Enhancers of Human TRH Receptor: Validation Screen for Agonists (AID 493127;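 active = calcium activation more than 3 SD above the typical response in the agonist read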;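 note: intracellular calcium rise by fluo-8 fluorescence before TRH EC20 addition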); conditions: TRH receptor agonist cell assay; at 2 µM; active compounds read high
# How it was run: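 TRHR-expressing cells were plated overnight in serum-containing medium, then loaded with fluo-8 calcium dye at room temperature for 30 min–1.5 h. After a 10 s baseline, compound was pin-transferred and calcium fluorescence (ex 480/em 530) read kinetically for agonist response.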
# [18] = biological target: Chromobox protein homolog 1 (Homo sapiens) (UniProt P83916); assay: qHTS Validation Assay for Inhibitors of HP1-beta Chromodomain Interactions with Methylated Histone Tails (AID 488953); note: nearly all actives have a fitted effect of over 50% in size; note: potency is the fitted concentration of half-maximal effect
# How it was run: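 HP1-beta (50 nM) was preincubated 30 min at room temperature with biotinylated H3(1-18)K9me3 peptide (50 nM) in PBS pH 7.4, 0.01% Tween-20, then with compounds 30 min. AlphaScreen signal was read after streptavidin donor/nickel chelate acceptor beads (10 ug/mL final).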
# Chain of ATP-dependent 6-phosphofructokinase (Trypanosoma brucei brucei) (O15648 whole entry, looked up): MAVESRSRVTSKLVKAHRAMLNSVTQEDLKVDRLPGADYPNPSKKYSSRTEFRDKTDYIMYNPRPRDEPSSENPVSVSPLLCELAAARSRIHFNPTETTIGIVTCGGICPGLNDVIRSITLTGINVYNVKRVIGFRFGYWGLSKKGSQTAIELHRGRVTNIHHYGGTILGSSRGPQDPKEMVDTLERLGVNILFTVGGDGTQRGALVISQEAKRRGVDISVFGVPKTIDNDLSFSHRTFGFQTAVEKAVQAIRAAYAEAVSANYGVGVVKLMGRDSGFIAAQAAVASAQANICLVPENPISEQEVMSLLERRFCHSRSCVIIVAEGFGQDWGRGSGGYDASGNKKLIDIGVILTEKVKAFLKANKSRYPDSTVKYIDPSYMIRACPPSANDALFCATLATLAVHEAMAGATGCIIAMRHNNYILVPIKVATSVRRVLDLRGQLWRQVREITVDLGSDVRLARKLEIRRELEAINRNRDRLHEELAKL
# Chain of Beta-2 adrenergic receptor (Homo sapiens) (P07550 whole entry, looked up): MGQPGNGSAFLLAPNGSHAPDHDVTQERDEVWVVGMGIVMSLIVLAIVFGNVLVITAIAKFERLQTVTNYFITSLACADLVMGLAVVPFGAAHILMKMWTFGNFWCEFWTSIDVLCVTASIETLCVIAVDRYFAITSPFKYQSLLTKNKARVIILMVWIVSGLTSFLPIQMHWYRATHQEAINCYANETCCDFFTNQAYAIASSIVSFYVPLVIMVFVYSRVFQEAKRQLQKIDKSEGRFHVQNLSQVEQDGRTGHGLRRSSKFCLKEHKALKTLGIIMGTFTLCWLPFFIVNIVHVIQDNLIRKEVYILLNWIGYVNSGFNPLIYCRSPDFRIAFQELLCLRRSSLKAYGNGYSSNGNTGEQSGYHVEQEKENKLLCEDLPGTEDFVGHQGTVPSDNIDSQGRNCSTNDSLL
# Chain of Chromobox protein homolog 1 (Homo sapiens) (P83916 whole entry, looked up): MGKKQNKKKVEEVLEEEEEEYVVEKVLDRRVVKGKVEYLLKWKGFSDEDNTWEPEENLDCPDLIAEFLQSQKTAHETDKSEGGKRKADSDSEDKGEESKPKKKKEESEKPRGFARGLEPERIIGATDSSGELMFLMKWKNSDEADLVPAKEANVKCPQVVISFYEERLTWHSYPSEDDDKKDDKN
# Chain of Flap endonuclease 1 (Homo sapiens) (P39748 whole entry, looked up): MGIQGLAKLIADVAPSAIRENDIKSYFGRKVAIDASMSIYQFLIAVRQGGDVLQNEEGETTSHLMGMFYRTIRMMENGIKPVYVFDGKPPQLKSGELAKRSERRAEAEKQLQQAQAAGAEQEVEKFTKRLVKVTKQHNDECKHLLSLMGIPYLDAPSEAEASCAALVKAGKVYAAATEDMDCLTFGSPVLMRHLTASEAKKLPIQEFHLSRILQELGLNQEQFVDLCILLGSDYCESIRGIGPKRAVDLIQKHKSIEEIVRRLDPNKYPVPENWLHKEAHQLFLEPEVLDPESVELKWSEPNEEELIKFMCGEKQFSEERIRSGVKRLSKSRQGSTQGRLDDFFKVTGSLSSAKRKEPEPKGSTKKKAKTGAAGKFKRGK
# Chain of Thyrotropin-releasing hormone receptor (Homo sapiens) (P34981 whole entry, looked up): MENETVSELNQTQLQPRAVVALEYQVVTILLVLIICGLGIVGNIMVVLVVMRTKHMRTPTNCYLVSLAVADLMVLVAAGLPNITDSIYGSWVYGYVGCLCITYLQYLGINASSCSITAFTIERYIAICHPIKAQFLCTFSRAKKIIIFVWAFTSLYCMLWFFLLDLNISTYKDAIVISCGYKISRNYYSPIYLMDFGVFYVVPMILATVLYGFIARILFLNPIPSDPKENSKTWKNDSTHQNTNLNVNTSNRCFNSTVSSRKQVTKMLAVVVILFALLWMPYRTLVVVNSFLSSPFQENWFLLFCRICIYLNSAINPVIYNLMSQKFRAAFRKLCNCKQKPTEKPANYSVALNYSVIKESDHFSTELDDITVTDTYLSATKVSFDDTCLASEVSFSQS
# Chain of Methanococcus maripaludis chaperonin (MmCpn) (Q6LX38 1-543): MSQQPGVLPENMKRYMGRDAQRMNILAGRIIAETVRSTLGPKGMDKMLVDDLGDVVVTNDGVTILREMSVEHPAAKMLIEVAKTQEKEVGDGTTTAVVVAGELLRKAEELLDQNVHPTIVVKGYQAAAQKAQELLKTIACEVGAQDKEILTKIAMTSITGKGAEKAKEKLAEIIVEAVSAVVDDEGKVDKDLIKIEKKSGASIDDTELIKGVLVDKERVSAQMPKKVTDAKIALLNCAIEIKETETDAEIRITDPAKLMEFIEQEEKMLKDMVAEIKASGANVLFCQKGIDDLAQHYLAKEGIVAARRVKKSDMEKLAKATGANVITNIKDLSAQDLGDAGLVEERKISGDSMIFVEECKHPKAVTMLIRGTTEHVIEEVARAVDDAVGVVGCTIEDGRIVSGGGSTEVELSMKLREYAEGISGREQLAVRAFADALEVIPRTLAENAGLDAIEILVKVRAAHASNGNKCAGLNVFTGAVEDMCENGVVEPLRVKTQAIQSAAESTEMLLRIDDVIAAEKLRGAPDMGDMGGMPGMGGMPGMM
# Chain of Transient receptor potential cation channel subfamily V member 1 (Homo sapiens) (Q8NER1 whole entry, looked up): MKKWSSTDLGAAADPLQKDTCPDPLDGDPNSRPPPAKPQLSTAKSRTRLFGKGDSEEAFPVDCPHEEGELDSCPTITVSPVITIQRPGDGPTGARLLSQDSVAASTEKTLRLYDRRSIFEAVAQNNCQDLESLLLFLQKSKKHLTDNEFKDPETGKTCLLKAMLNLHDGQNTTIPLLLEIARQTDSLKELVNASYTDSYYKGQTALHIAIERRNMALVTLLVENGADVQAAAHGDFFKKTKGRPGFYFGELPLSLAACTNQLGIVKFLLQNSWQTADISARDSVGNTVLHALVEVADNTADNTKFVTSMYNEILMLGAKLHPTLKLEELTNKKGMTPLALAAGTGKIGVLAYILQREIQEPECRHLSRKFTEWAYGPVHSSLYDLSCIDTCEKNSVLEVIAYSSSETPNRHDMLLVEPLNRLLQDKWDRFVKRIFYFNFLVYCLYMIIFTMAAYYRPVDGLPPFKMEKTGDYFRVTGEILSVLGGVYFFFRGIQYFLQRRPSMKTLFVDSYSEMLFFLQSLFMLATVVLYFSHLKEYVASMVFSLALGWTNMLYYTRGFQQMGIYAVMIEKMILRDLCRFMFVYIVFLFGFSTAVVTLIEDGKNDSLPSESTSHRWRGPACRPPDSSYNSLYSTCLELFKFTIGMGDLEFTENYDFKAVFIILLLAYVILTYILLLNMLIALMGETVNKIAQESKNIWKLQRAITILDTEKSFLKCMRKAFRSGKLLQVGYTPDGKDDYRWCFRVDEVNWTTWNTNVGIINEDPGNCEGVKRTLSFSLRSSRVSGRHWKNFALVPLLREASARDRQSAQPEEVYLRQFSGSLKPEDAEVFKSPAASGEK
# Chain of Thyrotropin receptor (Homo sapiens) (P16473 whole entry, looked up): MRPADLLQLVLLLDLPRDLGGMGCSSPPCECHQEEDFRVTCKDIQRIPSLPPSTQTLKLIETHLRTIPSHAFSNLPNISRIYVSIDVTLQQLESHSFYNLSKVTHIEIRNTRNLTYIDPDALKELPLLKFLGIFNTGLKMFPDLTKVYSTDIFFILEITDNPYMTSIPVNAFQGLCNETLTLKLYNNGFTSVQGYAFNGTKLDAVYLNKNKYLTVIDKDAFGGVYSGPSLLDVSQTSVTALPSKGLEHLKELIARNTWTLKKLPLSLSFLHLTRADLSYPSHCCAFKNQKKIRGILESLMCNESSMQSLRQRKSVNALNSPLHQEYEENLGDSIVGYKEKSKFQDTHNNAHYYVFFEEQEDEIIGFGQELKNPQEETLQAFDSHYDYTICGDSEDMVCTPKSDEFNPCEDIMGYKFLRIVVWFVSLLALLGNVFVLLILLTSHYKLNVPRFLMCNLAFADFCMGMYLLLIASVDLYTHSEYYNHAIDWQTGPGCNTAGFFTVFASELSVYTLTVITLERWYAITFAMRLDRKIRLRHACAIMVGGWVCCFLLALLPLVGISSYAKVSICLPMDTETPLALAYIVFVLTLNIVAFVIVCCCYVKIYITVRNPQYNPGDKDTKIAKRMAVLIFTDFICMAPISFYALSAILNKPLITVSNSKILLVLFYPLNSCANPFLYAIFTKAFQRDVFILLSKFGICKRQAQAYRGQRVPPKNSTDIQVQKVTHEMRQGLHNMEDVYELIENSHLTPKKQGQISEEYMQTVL
# Chain of M-phase phosphoprotein 8 (Homo sapiens) (Q99549 whole entry, looked up): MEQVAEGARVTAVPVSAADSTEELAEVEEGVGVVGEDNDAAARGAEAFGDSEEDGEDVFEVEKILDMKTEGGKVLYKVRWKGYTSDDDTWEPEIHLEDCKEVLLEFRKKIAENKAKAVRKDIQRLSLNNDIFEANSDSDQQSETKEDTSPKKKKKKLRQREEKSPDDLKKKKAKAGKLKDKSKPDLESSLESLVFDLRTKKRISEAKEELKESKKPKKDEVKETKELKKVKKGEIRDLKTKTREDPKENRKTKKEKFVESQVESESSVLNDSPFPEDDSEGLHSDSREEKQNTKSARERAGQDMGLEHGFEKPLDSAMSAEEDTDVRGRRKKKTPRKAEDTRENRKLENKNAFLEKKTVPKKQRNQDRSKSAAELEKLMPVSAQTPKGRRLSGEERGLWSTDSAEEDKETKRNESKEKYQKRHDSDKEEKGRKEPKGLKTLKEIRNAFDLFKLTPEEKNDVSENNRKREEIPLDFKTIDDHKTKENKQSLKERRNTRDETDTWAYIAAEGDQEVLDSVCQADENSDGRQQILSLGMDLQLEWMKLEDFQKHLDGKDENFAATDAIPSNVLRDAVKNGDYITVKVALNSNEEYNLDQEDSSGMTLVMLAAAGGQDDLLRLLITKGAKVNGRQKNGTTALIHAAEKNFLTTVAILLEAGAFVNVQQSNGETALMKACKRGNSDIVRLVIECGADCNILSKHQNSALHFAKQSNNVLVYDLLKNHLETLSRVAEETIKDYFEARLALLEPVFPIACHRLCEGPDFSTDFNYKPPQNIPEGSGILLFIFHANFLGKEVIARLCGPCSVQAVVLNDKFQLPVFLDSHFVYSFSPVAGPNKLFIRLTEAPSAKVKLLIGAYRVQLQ
Structure (SMILES),outcome [1],Potency [2],Potency [3],Potency [4],outcome [5],Potency [6],Potency [7],Potency [8],outcome [9],outcome [10],outcome [11],Potency [12],Potency [13],Potency [14],Potency [15],Potency [16],activation [17] [%],Potency [18]
CC(N)(C(=O)O)c1ccc(C(=O)O)cc1 (stereo unspecified),inactive,inactive,inactive,inactive,inactive,inactive,inactive,inactive,inactive,inactive,inactive,inactive,inactive,inactive,inactive,inactive,1.12,
CC(C)Cn1c(=O)n(C)c(=O)c2[nH]cnc21,inactive,inactive,inactive,inactive,inactive,inactive,inactive,inactive,inactive,inactive,inactive,inactive,inactive,inactive,inactive,inactive,0.875,inactive
N[C@H](C(=O)O)[C@H]1C[C@@H]1C(=O)O,inactive,inactive,inactive,inactive,inactive,inactive,inactive,inactive,inactive,inactive,inactive,inactive,inactive,inactive,inactive,inactive,0.812,inactive
NC(=O)c1ccccc1,inactive,inactive,inactive,inactive,inactive,inactive,inactive,inactive,inactive,inactive,inactive,inactive,inactive,inactive,inactive,inactive,0.25,inactive
N=S(=O)(O)Cc1noc2ccccc12,inactive,inactive,inactive,inactive,inactive,inactive,inactive,inactive,inactive,inactive,inactive,,inactive,inactive,inactive,inactive,,inactive
N=C(N)c1ccc(N)cc1,inactive,inactive,inactive,inactive,inactive,inactive,inactive,inactive,inactive,inactive,inactive,inactive,inactive,inactive,inactive,inactive,-2.75,inactive
NC(N)=[N+]1CCc2ccccc2C1,inactive,inactive,inactive,inactive,inactive,inactive,inactive,inactive,inactive,inactive,inactive,inactive,,inactive,inactive,inactive,-0.125,inactive
CC(C)[C@H](NC(=O)OCc1ccccc1)C(=O)N[C@H](C=O)Cc1ccccc1 (Cbz-Val-Phe-aldehyde),inactive,inactive,2.33 µM (active),2.94 µM (active),inactive,inactive,inactive,inactive,inactive,inactive,inactive,inactive,2.06 µM (active),inactive,inactive,inactive,,inactive
C=CC1(C)CC(=O)C2(O)C(C)(O1)C(OC(C)=O)C(O)C1C(C)(C)CCC(O)C12C (stereo unspecified),inactive,inactive,inactive,inactive,inactive,inactive,inactive,inactive,inactive,inactive,inactive,inactive,inactive,inactive,,inactive,,inactive
CN[C@H](CC(=O)O)C(=O)O,inactive,inactive,inactive,inactive,inactive,inactive,inactive,inactive,inactive,inactive,inactive,inactive,inactive,inactive,inactive,inactive,1,inactive
Cn1c(=O)[nH]c2ncn(C)c2c1=O,inactive,inactive,inactive,inactive,inactive,inactive,inactive,inactive,inactive,inactive,inactive,,inactive,inactive,inactive,inactive,0.188,
O=C(O)C1=CC(=C(c2ccc(O)c(C(=O)O)c2)c2ccc(O)c(C(=O)O)c2)C=CC1=O,inactive,60.1 nM (active),inactive,inactive,inactive,inactive,134 nM (active),178 nM (active) and 238 nM (active),inactive,inactive,inactive,inactive,inactive,inactive,inactive,,,199 nM (active)
CCCCC[C@H](CC(=O)NO)C(=O)N[C@H](C(=O)N1CCC[C@H]1CO)C(C)C,inactive,inactive,1.17 µM (active),2.94 µM (active),inactive,inactive,inactive,inactive,inactive,inactive,inactive,inactive,inactive,inactive,inactive,,-2.88,
COc1cc(CNC(=O)CCCCCCC(C)C)ccc1O,inactive,inactive,inactive,inactive,inactive,inactive,inactive,inactive,inactive,,inactive,inactive,inactive,inactive,inactive,,,inactive
